Results filed as inconclusive are left out. Values without a mark were called inactive. Calls follow the shape of the full dose curve.
The compounds below were run against Acetylcholinesterase (Homo sapiens) (UniProt P22303) (assay: Acetylcholinesterase (AChE) small molecule antagonists: fluorescence cell-based qHTS assay (AID 1347398; also: nearly all actives have a fitted effect of over 50% in size)). Settings: SH-SY5Y cells; Potency: AChE activity; outcome: AChE activity; series mostly up to 115 µM; activity change, negative = inhibition: at the top concentration.
Sequence of Acetylcholinesterase (Homo sapiens) (P22303 whole entry, looked up): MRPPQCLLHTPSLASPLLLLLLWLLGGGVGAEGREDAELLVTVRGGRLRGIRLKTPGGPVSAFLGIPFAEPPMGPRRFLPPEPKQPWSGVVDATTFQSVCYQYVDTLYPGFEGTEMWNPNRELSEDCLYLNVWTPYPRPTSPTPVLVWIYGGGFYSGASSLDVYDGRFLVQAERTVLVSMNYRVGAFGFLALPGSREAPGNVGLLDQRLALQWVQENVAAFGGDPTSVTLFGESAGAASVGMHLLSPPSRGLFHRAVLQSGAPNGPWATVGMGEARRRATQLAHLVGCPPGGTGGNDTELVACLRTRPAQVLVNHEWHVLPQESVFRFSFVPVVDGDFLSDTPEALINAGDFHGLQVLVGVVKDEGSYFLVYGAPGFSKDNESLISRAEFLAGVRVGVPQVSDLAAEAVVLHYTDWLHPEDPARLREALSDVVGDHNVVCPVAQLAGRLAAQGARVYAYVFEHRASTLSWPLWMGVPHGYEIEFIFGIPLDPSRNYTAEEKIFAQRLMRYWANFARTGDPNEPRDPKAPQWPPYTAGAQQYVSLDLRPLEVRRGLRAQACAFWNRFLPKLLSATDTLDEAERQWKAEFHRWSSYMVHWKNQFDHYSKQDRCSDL
From the text: National Center for Advancing Translational Sciences [NCATS]
Division of Preclinical Innovation [DPI]
U.S. Environmental Protection Agency [EPA]
National Institutes of Environmental Health Sciences [NIEHS]
National Toxicology Program [NTP]
U.S. Food and Drug Administration [FDA]
Acetylcholinesterase (AChE) is the primary cholinesterase in the body that hydrolyzes a key neurotransmitter, acetylcholine. Inhibition of AChE activity can lead to neurotoxicity. Known inhibitors of AChE include organophosphorous pesticides (OP), chemical warfare agents, drugs, and various phytochemicals.
A homogenous cell-based assay using Amplitetrade mark Fluorimetric Acetylcholinesterase Assay Kit *Green Fluorescence* (AAT Bioquest, Sunnyvale, CA) was used to evaluate the chemicals in the Tox21 10K library that inhibit AChE activity. The assay uses Thiolite Green to quantify the thiocholine produced from the hydrolysis of acetylthiocholine by AChE from the SH-SY5Y cells. AChE can hydrolyze acetylthiocholine to create thiocholine. Thiolite Green is fluorescent when reacting with thiocholine. It has spectral properties similar to those of fluorescein. The fluorescence intensity of Thiolite Green is used to measure AChE activity. Its signal can be easily read by a fluorescence microplate reader at Ex/Em = 490/520 nm.
Tox21 Assay Protocol Summary:
For cell-based AChE assay, 2,000 SH-SY5Y cells in 4 uL/well were dispensed into black, clear-bottom 1536-well plates using a Multidrop Combi (Thermo Scientific) dispenser. The assay plates were incubated overnight at 37 C to allow cells to attach to the wells, followed by the transfer of 23 nL compound or DMSO (vehicle control) by a Pintool station (Wako Automation, CA). The plates were incubated for 30 min at 37 C and 5% CO2, followed by the addition of 4 uL of detection cocktail solution (ThioliteGreen, acetylthiocholine) into each well using Flying Reagent Dispenser (Beckman Coulter, CA) and then following 40 min incubation at room temperature. Fluorescent intensity (Ex/Em = 490/520 nm) was measured using an Envision plate reader (PerkinElmer, MA).
% is scaled to controls: 0 for no effect and ±100 for the full control effect.

Structure (SMILES)	activity change, negative = inhibition
CC(=O)c1cccnc1	2.34%
FC(F)(F)C(F)(F)C(F)(F)C(F)(F)C(F)(F)C(F)(F)C(F)(F)C(F)(F)Br	8.7% [at 53.7 µM]
CN(C(=O)C(Cl)Cl)c1ccc(OC(=O)c2ccco2)cc1	-5.38% [at 53.7 µM]
[O-][n+]1cccc(/C(Cl)=N/OC[C@@H](O)CN2CCCCC2)c1	-12.5% [at 53.7 µM]
Nc1nc(=O)n([C@@H]2O[C@H](CO)[C@@H](O)[C@@H]2F)cc1I	6.92% [at 53.7 µM]
CC(=O)N(CC(=O)N(C)C)c1ccccc1	-3.77% [at 53.7 µM]
C[C@@H]1C[C@H]2[C@@H]3C[C@H](F)C4=CC(=O)C(Cl)=C[C@]4(C)[C@@]3(F)[C@@H](O)C[C@]2(C)[C@@]1(O)C(=O)CO	3.6% [at 53.7 µM]
COC(=O)C1CC(=O)C(C(=O)OC)CC1=O (stereo not given)	1.15% [at 10.5 µM]
CCCCCCCC/C=C\CCCCCCCC(=O)OCC	-3.93%
O=C(O)c1cccc(C(F)(F)F)c1	0.272%
COC(=O)CC(C(C)=O)C(=O)OC (stereo not given)	1.83%
CCc1nccnc1C	5.53%
FC1(F)C(F)(F)C(F)(F)C2(F)C(F)(C1(F)F)C(F)(F)C(F)(F)C1(F)C(F)(F)C(F)(F)C(F)(F)C(F)(F)C12F (stereo not given)	0.0249%
COc1ccc(C(=O)Nc2nc3ccccc3c(NCc3ccccc3)c2C#N)cc1	1.31%
CC/C=C\CC/C=C/CO	4.64%
CC(=O)N(c1onc(C)c1C)S(=O)(=O)c1ccc(N)cc1	-22.5% [at 53.7 µM]
CCOC(=O)C1CC(=O)C(=C(O)C2CC2)C(=O)C1 (stereo not given)	-15.9%
OCC(F)(F)F	1.97%
CCCC(=O)OCc1ccccc1	0.0478%
Cc1cccc(C)c1NC(=O)CN(CC(=O)O)CC(=O)O	15.7% [at 53.7 µM]

Structure (SMILES)	activity change, negative = inhibition
CC[C@@H](N)CO	0.853%
CCCOC(=O)c1ccc(O)cc1	3.54%
O=C(O)/C=C(\CC(=O)O)C(=O)O	10.2% [at 53.7 µM]
C=COCCOCCOCCOC=C	4.8%
CC(C)(C)C(=O)Oc1ccc(S(=O)(=O)Nc2ccccc2C(=O)NCC(=O)O)cc1	0.509% [at 53.7 µM]
O=C1CCC(=O)N1Cl	4.85%
Cc1ncc([N+](=O)[O-])n1CC(C)O (stereo not given)	5.35% [at 53.7 µM]
CC(=O)NC(Cc1ccccc1)C(=O)O (stereo not given)	-16.4% [at 53.7 µM]
CC(C)C1CCC(O)CC1 (stereo not given)	3.53%
CCCCCCCCCCCCS(=O)(=O)Cl	0.319% [at 23.8 µM]
COc1cc(OC)nc(NC(=O)NS(=O)(=O)Nc2ccccc2C(=O)N(C)C)n1	-0.447%
N[C@@H](CSCCCO)C(=O)O	1.96% [at 23.8 µM]
Clc1ccc(C(Cn2ccnc2)OCc2ccc(Sc3ccccc3)cc2)c(Cl)c1 (stereo not given)	-15.1% [at 53.7 µM]
C=CCCCC	7.01%
CC(C)(CCl)c1ccccc1	4.34%
CCCCC(CC)COCCO (stereo not given)	0.706%
CC1=NN(c2cccc(S(=O)(=O)O)c2)C(=O)C1	1.25%
NC(=O)c1ccc(N)cc1	0.724%
CC(C)OC(=O)c1cc2c(OCC(O)CNC(C)(C)C)cccc2[nH]1 (stereo not given)	-17.8% [at 53.7 µM]
C=CC(=O)NCOCC(C)C	1.54%
